Data: paper PMC4336329 (PLoS ONE, 2015)
The campaign covered roughly 310,000 compounds. About 2,200 (0.71%) showed an effect of 50% or more. Effects have a minus sign here. Only a selection was taken, and strong results are over-represented in it overall.

Target: human ether-à-go-go-related gene (hERG) potassium channel (human, UniProt Q12809)
Experiment: primary screen, population patch clamp on CHO cells stably expressing hERG; higher = less effect of the substance

Sequence of human ether-à-go-go-related gene (hERG) potassium channel (Q12809 whole entry, looked up): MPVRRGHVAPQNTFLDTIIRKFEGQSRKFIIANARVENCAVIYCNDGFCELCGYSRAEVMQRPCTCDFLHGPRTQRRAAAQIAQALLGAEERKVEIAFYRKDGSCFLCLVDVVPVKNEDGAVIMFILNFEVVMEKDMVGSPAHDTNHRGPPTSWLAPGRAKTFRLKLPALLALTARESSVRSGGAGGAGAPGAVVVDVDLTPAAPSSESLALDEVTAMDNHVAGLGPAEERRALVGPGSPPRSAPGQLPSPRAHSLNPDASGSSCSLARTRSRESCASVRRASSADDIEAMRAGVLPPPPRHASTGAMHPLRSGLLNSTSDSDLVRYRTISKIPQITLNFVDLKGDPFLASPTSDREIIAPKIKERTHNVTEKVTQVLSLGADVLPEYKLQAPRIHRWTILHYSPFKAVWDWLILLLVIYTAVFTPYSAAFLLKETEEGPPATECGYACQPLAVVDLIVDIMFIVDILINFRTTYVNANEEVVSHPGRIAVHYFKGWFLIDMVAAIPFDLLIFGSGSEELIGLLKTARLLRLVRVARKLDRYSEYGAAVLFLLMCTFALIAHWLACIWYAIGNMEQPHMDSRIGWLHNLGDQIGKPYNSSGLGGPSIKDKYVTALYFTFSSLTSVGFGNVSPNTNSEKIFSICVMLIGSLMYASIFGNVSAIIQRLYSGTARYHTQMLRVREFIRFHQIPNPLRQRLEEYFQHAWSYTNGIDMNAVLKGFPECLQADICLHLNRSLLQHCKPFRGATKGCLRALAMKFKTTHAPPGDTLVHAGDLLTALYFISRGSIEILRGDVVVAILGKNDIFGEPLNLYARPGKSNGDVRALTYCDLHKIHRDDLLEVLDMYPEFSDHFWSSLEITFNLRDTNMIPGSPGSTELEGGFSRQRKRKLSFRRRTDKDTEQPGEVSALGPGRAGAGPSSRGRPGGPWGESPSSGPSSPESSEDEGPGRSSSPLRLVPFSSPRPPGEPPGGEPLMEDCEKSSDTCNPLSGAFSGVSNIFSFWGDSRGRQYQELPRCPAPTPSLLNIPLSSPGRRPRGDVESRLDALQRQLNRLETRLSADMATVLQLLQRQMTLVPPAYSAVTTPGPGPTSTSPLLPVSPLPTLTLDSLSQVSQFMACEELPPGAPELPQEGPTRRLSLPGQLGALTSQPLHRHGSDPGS

SMILES | hERG current change (%, negative = inhibition) at 1uM [%]
Cc1ccc(NC(=O)c2ccsc2)cc1NS(C)(=O)=O | 15.1
O=C(NCCNC(=O)c1cc(OCC(F)(F)F)ccc1OCC(F)(F)F)Nc1ccccc1 | -15
C=CCn1c(O)c(C(CC)=NCc2ccco2)c(=O)[nH]c1=O | 2.16
CCCCN(CCCC)CC(O)COc1ccc(Br)cc1 (centres unmarked) | -43.6
CCCCCCOC(=O)C[N+](C)(C)CCOC1CC2CCC1(C)C2(C)C.[Cl-] (centres unmarked) | -69
COc1ccc(CCC(=O)Nc2nc3ccccc3[nH]2)cc1 | 5.78
CCOC(=O)/C(N=Nc1sc(C(=O)OC)c(C)c1C(=O)OCC)=C(\O)CCl | 14.4
COc1ccccc1C(=O)Nc1ccnn1C1CCN(CCCc2ccccc2)CC1 | -88.1
Cc1ccc(-c2ccc(/C=C3\SC(N4CCOCC4)=NC3=O)o2)cc1 | -54.6
COc1cc(NC(=O)CCN2CCN(C/C=C/c3ccccc3)CC2)cc(OC)c1 | -36.8
Cc1cc2c(cc1S(=O)(=O)NC1CCCCC1C)OCC(=O)N2 (centres unmarked) | 5.01
CN1CCc2c(sc3c2c(NCc2ccco2)nc2nnnn23)C1 | -72.8
Oc1c(Br)cc(/C=N/n2c(-c3ccccc3)n[nH]c2=S)c(Br)c1O | 17.1
OCC1(CCCc2ccccc2)CCN(C2CCSCC2)CC1 | -65.4
CCOc1ccc(-n2c(SCC(N)=O)nnc2-c2cccnc2)cc1 | -3.26
Cc1ccc(C#CC[N+]2(CC#Cc3ccc(C)cc3)CCCCC2)cc1.[Br-] | -51.8
CSc1ccc(C2CC(=O)Nc3nc(SC)[nH]c(=O)c32)cc1 (centres unmarked) | 17
Cc1cc(N2CCOCC2)n2nc(C)c(-c3ccc(Cl)cc3)c2n1 | 7.28
COc1ccc(Cl)cc1NC(=O)CSc1nnc(Cc2cccn2C)n1-c1ccc(F)cc1 | 2.71

SMILES | hERG current change (%, negative = inhibition) at 1uM [%]
Cn1c(CCN2CCN(c3ccccn3)CC2)nc2cc(NC(=O)COc3ccc([N+](=O)[O-])cc3)ccc21 | 9.63
Fc1ccc(-n2cc(CNCCc3ccncc3)c(-c3ccccc3Cl)n2)cc1 | -3.18
CC(C)(C)NCc1cc2ccccc2[nH]c1=O | 8.1
CCN(CC)CCOC(=O)c1ccc(Cl)cc1Cl.Cl | -8.41
O=C(Nc1ccc(C(F)(F)F)cc1)c1csc(-c2ccncc2)n1 | -2.94
CCCN(CCC)S(=O)(=O)c1ccc(NC(=O)c2cc(C(=O)OC)cc([N+](=O)[O-])c2)cc1 | 16.7
N#Cc1ccccc1S(=O)(=O)N1CCC(C(=O)NCc2ccccc2CN2CCCC2)CC1 | -45.7
Cc1ccc(S(=O)(=O)CC(=O)c2ccc(C(C)(C)C)cc2)cc1 | 2.43
CCOC(=O)C1CCCN(CCC(=O)Nc2c(C(=O)OC)[nH]c3cc(OC)ccc23)C1 (centres unmarked) | -38
Cn1c(N)c(C(=O)COC(=O)CCCOc2ccc(Cl)cc2Cl)c(=O)n(C)c1=O | 16
CCc1ccc(N2C(=O)CC(N3CCN(Cc4ccc5c(c4)OCO5)CC3)C2=O)cc1 (centres unmarked) | -1.13
CN(Cc1cccc(-n2cccn2)c1)Cc1cn(C)nc1-c1ccccc1F | 16.7
CCOc1ccccc1CN1CCN(C2CCSCC2)CC1CCO (centres unmarked) | -7.19
Cl.Clc1ccc(CN2C3=NCCN3c3ccccc32)cc1Cl | -72.3
CC(C)OC(=O)CSc1nc2c(cc1C#N)CCCCC2 | 10.2
O=C(N/N=C/c1cn(-c2ccccc2)nc1-c1cccnc1)c1cccnc1 | -26.3
CN(C)CCCN(C(=O)COc1ccc(Cl)cc1)c1nc2ccc(F)cc2s1.Cl | 8.45
N/C(=N\OC(=O)CC1CCCCC1)c1cccc([N+](=O)[O-])c1 | 13.7
CCn1cc(C(=O)NCCCN(CC(C)C)CC(C)C)c(=O)c2cc(S(=O)(=O)N(C)C3CCCCC3)ccc21 | -6.68

SMILES | hERG current change (%, negative = inhibition) at 1uM [%]
CC(=O)CCc1ccc(OCCCCN2CCC(Cc3ccccc3)CC2)cc1.O=C(O)C(=O)O | -68.3
CCCN1C(=O)/C(=C/C=C2\N(CC)c3ccccc3C2(C)C)SC1=S | 5.72
C=CCNc1nc(N2CCCC2)nc2ccccc12 | -66
Cn1c(=O)c2c(nc(SCCN3CCCCC3)n2Cc2ccccc2)n(C)c1=O | -66
CCCNS(=O)(=O)c1cc(Br)cc2c1N(C(=O)CC)CC2 | 4.42
COc1ccc(CCN2C(=O)CSC2=S)cc1OC | 11.5
CSc1nnc2c3ccccc3n(Cc3ccccc3)c2n1 | 19.2
COc1cccc(CCN2CCC(CNS(=O)(=O)c3cc(-c4cc(C)no4)ccc3C)CC2)c1 | -20.1
O=C(NC1CCCCCC1)c1ccc(CS(=O)Cc2cccc(Cl)c2)o1 (centres unmarked) | 5.33
Cc1ccc(-c2csc(N(CCCN(C)C)C(=O)c3ccco3)n2)cc1.Cl | -36.6
O=C(O)C(=O)O.O=C(c1ccccc1)c1ccc(OCCOCCN2CCN(Cc3ccccc3)CC2)cc1 | -82.8
NC(=O)c1ccc(NC(=O)c2cccc(Oc3ccccc3)c2)cc1 | 12.5
CC(C)=CCCC(C)CN1CCC(n2nccc2NC(=O)C2CCCC2)CC1 (centres unmarked) | -50.3
CCOC(=O)C1CCN(S(=O)(=O)c2ccc3[nH]c(=O)oc3c2)CC1 | 3.58
CC[C@]12CCCN3CCc4c(n(c5ccccc45)[C@](O)(C(=O)OC)C1)[C@@H]32 | -69.4
CCOc1ccc(C(=O)N2CCN(C(=O)c3ccco3)CC2)cc1OCC | 10.8
N=c1c(S(=O)(=O)c2ccccc2)cc2c(=O)n3ccccc3nc2n1Cc1cccnc1 | 6.5
Cc1cc(C)cc(C(=O)NCC(=O)OCC(=O)N2c3ccccc3NC(=O)C2(C)C)c1 | 4.41
